Inconclusive results are not listed. Where a call stands in place of a potency, no number is given. Calls of active or inactive are those of the source. Unless noted, calls follow the shape of the full dose curve.
Tested on: not listed separately
Test: qHTS for Inhibitors of the Functional Ribonucleoprotein Complex (vRNP) of Lassa (LASV) Arenavirus: LASV Primary Screen - GLuc reporter signal (AID 1347082; calls by dose curve; tested in HEK293 reporter line; also: nearly all actives have a fitted effect of over 60% in size)
Settings: LASV minigenome vRNP, Gaussia luciferase reporter; series mostly up to 57.5 µM

SMILES	Potency
CCCSS/C(CCO)=C(\C)N(C=O)Cc1cnc(C)nc1N	inactive
COC(=O)Nc1nc2ccc(S(=O)c3ccccc3)cc2[nH]1 (stereo not given)	inactive
COc1cc(O)c(C(=O)c2ccccc2)cc1S(=O)(=O)O	inactive
CN1CCCC(n2nc(Cc3ccc(Cl)cc3)c3ccccc3c2=O)CC1 (stereo not given)	inactive
O=C(OCC(O)CO)c1ccccc1Nc1ccnc2cc(Cl)ccc12 (stereo not given)	inactive
O=C1N(c2ccccc2)c2ccccc2C1(Cc1ccncc1)Cc1ccncc1	inactive
CCO[C@H]1O[C@@H]2OC3(C)CC[C@H]4[C@H](C)CC[C@@H]([C@H]1C)[C@@]24OO3	inactive
C#C[C@]1(O)CC[C@H]2[C@@H]3CCc4cc(O)ccc4[C@H]3CC[C@@]21C	inactive
CC[C@]1(O)CC[C@H]2[C@@H]3CCC4=CCCC[C@@H]4[C@H]3CC[C@@]21C	inactive
CCCS(=O)c1ccc2nc(NC(=O)OC)[nH]c2c1 (stereo not given)	inactive
CN1CCN(CCC(=O)N2c3ccccc3Sc3ccc(C(F)(F)F)cc32)CC1	inactive
CC[C@]12CCCN3CCc4c(n(c5ccccc45)C(=O)C1)[C@@H]32	inactive
Cc1ccc2nc(N)[nH]c(=O)c2c1Sc1ccncc1	inactive
Cc1c(C)n(CCN(C)C)c2ccc(C(=O)OCCN(C)C)cc12	inactive

Tested on: not listed separately
Test: qHTS for Inhibitors of the Functional Ribonucleoprotein Complex (vRNP) of Lassa (LASV) Arenavirus: Viability assay - alamar blue signal for LASV Primary Screen (AID 1347083; calls by dose curve; tested in HEK293 reporter line; also: nearly all actives have a fitted effect of over 80% in size; also: potency is read from the fitted curve at half-maximal effect)
Settings: cell viability, alamar blue fluorescence (LASV minigenome counter-screen); series mostly up to 57.5 µM

SMILES	Potency
O=C1[C@H]2CCCC[C@H]2C(=O)N1CCCCN1CCN(c2nsc3ccccc23)CC1	inactive
O[C@@H](COc1cccc2ncccc12)CN1CCN(C2c3ccccc3[C@@H]3[C@H](c4ccccc42)C3(F)F)CC1 (stereo not given in full)	12.2 µM (active)
CC(C)n1nc(-c2cc3cc(O)ccc3[nH]2)c2c(N)ncnc21	1.78 µM (active)
CCOC(=O)N1CCC(n2c(=O)[nH]c3cc(Cl)ccc32)CC1	inactive
CCCCCN=C(N)N/N=C/c1c[nH]c2ccc(OC)cc12	inactive
COc1cccc2c1C(=O)c1c(O)c3c(c(O)c1C2=O)C[C@@](O)(C(C)=O)C[C@@H]3O[C@H]1C[C@H](N)[C@H](O)[C@H](C)O1	0.891 µM (active)
CCCCCCCCCCCCCCCC[n+]1ccccc1	15.8 µM (active)
Clc1ccccc1C(c1ccccc1)(c1ccccc1)n1ccnc1	inactive

Tested on: not listed separately
Test: qHTS for Inhibitors of the Functional Ribonucleoprotein Complex (vRNP) of Lymphocytic Choriomeningitis Arenaviruses (LCMV): Viability assay - alamar blue signal for LCMV Primary Screen (AID 1347085; calls by dose curve; tested in HEK293 reporter line; also: nearly all actives have a fitted effect of over 80% in size; also: potency is read from the fitted curve at half-maximal effect)
Settings: alamar blue viability counter-screen, LCMV vRNP screen cells; series mostly up to 57.5 µM

SMILES	Potency
O=C1[C@H]2CCCC[C@H]2C(=O)N1CCCCN1CCN(c2nsc3ccccc23)CC1	inactive
CC(=O)SC[C@@H](Cc1ccccc1)C(=O)NCC(=O)OCc1ccccc1	inactive
CC[N+](CC)(CC)CCOc1ccc(/C=C/c2ccccc2)cc1	inactive
CO[C@@H]1[C@@H](OC)[C@H](C)[C@@](O)(CC(=O)O)O[C@H]1[C@H](C)[C@H]1O[C@@]2(CC[C@@](C)([C@H]3CC[C@@](C)([C@@H]4O[C@@H]([C@H]5O[C@](C)(O)[C@H](C)C[C@@H]5C)C[C@@H]4OC4C[C@H](OC)[C@@H](OC)[C@H](C)O4)O3)O2)C[C@H](O)[C@H]1C (stereo not given in full)	2 µM (active)
Clc1ccc(CSC(Cn2ccnc2)c2ccc(Cl)cc2Cl)cc1 (stereo not given)	inactive
COC(=O)c1nc(Cl)c(Cl)nc1N	inactive
O=C(O)c1ccc(OCCCOc2ccc(C(=O)O)cc2)cc1	inactive
CCOC(=O)N1CCC(n2c(=O)[nH]c3cc(Cl)ccc32)CC1	inactive
O=C(Nc1ccc(Cl)cc1)Nc1ccc(Cl)c(C(F)(F)F)c1	14.1 µM (active)
Oc1c(Cl)cc(Cl)c(Cl)c1Cc1c(O)c(Cl)cc(Cl)c1Cl	inactive
Nc1c2ccccc2nc2ccccc12	14.1 µM (active)
COc1cccc2c1C(=O)c1c(O)c3c(c(O)c1C2=O)C[C@@](O)(C(C)=O)C[C@@H]3O[C@H]1C[C@H](N)[C@H](O)[C@H](C)O1	0.355 µM (active)
Cc1nc2ccccc2n1Cc1ccc(Cl)cc1	inactive
Clc1ccccc1C(c1ccccc1)(c1ccccc1)n1ccnc1	inactive

Target: Nucleoprotein (Lymphocytic choriomeningitis virus (strain Armstrong)) (UniProt P09992)
Test: qHTS for Inhibitors of the Functional Ribonucleoprotein Complex (vRNP) of Lymphocytic Choriomeningitis Arenaviruses (LCMV): LCMV Primary Screen - GLuc reporter signal (AID 1347086); also: nearly all actives have a fitted effect of over 70% in size; also: potency is read from the fitted curve at half-maximal effect
Settings: LCMV minigenome vRNP cell assay, Gaussia luciferase reporter; series mostly up to 57.5 µM

Sequence of Nucleoprotein (Lymphocytic choriomeningitis virus (strain Armstrong)) (P09992 whole entry, looked up): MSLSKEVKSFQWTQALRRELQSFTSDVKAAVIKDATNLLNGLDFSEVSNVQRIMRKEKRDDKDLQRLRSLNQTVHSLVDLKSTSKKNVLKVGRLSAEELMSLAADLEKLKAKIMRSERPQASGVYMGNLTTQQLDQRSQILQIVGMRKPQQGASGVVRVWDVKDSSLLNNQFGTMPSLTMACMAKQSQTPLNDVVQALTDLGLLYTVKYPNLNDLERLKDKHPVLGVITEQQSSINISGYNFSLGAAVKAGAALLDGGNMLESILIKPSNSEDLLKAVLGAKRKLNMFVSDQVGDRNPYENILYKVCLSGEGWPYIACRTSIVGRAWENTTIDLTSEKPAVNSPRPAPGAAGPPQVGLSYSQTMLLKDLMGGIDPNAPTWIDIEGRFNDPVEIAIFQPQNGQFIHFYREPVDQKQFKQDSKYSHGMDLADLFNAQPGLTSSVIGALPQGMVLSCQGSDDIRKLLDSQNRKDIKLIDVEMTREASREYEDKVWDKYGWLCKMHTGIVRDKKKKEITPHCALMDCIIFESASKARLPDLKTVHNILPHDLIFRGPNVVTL

SMILES	Potency
O=C1[C@H]2CCCC[C@H]2C(=O)N1CCCCN1CCN(c2nsc3ccccc23)CC1	inactive
CCCSS/C(CCO)=C(\C)N(C=O)Cc1cnc(C)nc1N	inactive
COC(=O)Nc1nc2ccc(S(=O)c3ccccc3)cc2[nH]1 (stereo not given)	inactive
CC(=O)SC[C@@H](Cc1ccccc1)C(=O)NCC(=O)OCc1ccccc1	inactive
CC[N+](CC)(CC)CCOc1ccc(/C=C/c2ccccc2)cc1	inactive
CO[C@@H]1[C@@H](OC)[C@H](C)[C@@](O)(CC(=O)O)O[C@H]1[C@H](C)[C@H]1O[C@@]2(CC[C@@](C)([C@H]3CC[C@@](C)([C@@H]4O[C@@H]([C@H]5O[C@](C)(O)[C@H](C)C[C@@H]5C)C[C@@H]4OC4C[C@H](OC)[C@@H](OC)[C@H](C)O4)O3)O2)C[C@H](O)[C@H]1C (stereo not given in full)	0.562 µM (active)
Clc1ccc(CSC(Cn2ccnc2)c2ccc(Cl)cc2Cl)cc1 (stereo not given)	inactive
COc1cc(O)c(C(=O)c2ccccc2)cc1S(=O)(=O)O	inactive
Cc1cc(C2CCCCC2)n(O)c(=O)c1	inactive
CN1CCCC(n2nc(Cc3ccc(Cl)cc3)c3ccccc3c2=O)CC1 (stereo not given)	inactive
O=C(O)c1ccc(OCCCOc2ccc(C(=O)O)cc2)cc1	inactive
O=C(OCC(O)CO)c1ccccc1Nc1ccnc2cc(Cl)ccc12 (stereo not given)	inactive
CC(C)n1nc(-c2cc3cc(O)ccc3[nH]2)c2c(N)ncnc21	1.78 µM (active)
Cc1cc2nc3ccc(=[N+](C)C)cc-3sc2cc1N	6.31 µM (active)
O=C1N(c2ccccc2)c2ccccc2C1(Cc1ccncc1)Cc1ccncc1	inactive
C[C@@H]1C[C@H]2[C@@H]3CCC4=CC(=O)C=C[C@]4(C)[C@@]3(Cl)[C@@H](O)C[C@]2(C)[C@@]1(OC(=O)c1ccco1)C(=O)CCl	inactive
C#C[C@]1(O)CC[C@H]2[C@@H]3CCc4cc(O)ccc4[C@H]3CC[C@@]21C	inactive
CC[C@]1(O)CC[C@H]2[C@@H]3CCC4=CCCC[C@@H]4[C@H]3CC[C@@]21C	inactive
CCCS(=O)c1ccc2nc(NC(=O)OC)[nH]c2c1 (stereo not given)	inactive
CN1CCN(CCC(=O)N2c3ccccc3Sc3ccc(C(F)(F)F)cc32)CC1	inactive
CC[C@]12CCCN3CCc4c(n(c5ccccc45)C(=O)C1)[C@@H]32	7.08 µM (active)
Cc1ccc2nc(N)[nH]c(=O)c2c1Sc1ccncc1	inactive
Clc1ccccc1C(c1ccccc1)(c1ccccc1)n1ccnc1	inactive
Cc1c(C)n(CCN(C)C)c2ccc(C(=O)OCCN(C)C)cc12	inactive
